Source: PubChem BioAssay AID1159580 (chemical genetic matrix, 2015)
The whole screen tested about 5,500 compounds, of which about 2,000 (36%) were called active. Inconclusive results (about 18%) are left out. Cut-off read from the data, not from the text of the source: active = normalized growth mostly below about 0.91 (no sharp cut-off); inconclusive = no clear call, values can overlap the other calls; inactive = mostly above about 0.92. This is one part of the list.

Assay: chemical genetic growth profiling, strain panel (AID 1159580);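 note: tested at 20 µM; growth read once vehicle control cultures reached saturation at 30 °C; 1 = growth at the plate median or of vehicle wells; lower values mean less growth of the strain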
Details: S. cerevisiae deletion strains, growth OD

Measured: normalized growth

CO[C@H]1[C@H](O)[C@H](O[C@H]2CC[C@]3(C)C4CC[C@]5(C)C(C6=CC(=O)OC6)CC[C@]5(O)C4CC[C@@H]3C2)O[C@@H](C)[C@@H]1O (some centres undefined)
inactive: locus YAL013W, strain DEP1, active compounds read low 1.01 | locus YAL021C, strain ccr4, active compounds read low 1 | locus YAL026C, strain drs2, active compounds read low 1.01 | locus YAL030W, strain snc1, active compounds read low 1 | locus YBL061C, strain skt5, active compounds read low 0.993 | locus YBR009C, strain hhf1, active compounds read low 1.01 | locus YBR021W, strain FUR4, active compounds read low 1.02 | locus YBR023C, strain chs3, active compounds read low 0.999 | locus YBR171W, strain sec66, active compounds read low 0.984 | locus YBR229C, strain ROT2, active compounds read low 1.01 | locus YBR231C, strain swc5, active compounds read low 1.03 | locus YBR279W, strain paf1, active compounds read low 1.01 | locus YCL011C, strain gbp2, active compounds read low 0.992 | locus YCL016C, strain dcc1, active compounds read low 1 | locus YCL029C, strain bik1, active compounds read low 1.01 | locus YCL061C, strain MRC1, active compounds read low 0.996 | locus YCL069W, strain vba3, active compounds read low 1 | locus YCR088W, strain abp1, active compounds read low 1 | locus YDL005C, strain med2, active compounds read low 0.994 | locus YDL035C, strain GPR1, active compounds read low 1.02 | locus YDL040C, strain nat1, active compounds read low 1.02 | locus YDL074C, strain BRE1, active compounds read low 1.02 | locus YDL101C, strain DUN1, active compounds read low 1.02 | locus YDL134C, strain PPH21, active compounds read low 1 | locus YDL185W, strain tfp1, active compounds read low 1 | locus YDL192W, strain arf1, active compounds read low 1.01 | locus YDR001C, strain nth1, active compounds read low 0.994 | locus YDR069C, strain doa4, active compounds read low 0.997 | locus YDR101C, strain arx1, active compounds read low 0.993 | locus YDR137W, strain rgp1, active compounds read low 1 | locus YDR150W, strain NUM1, active compounds read low 1.01 | locus YDR159W, strain sac3, active compounds read low 0.997 | locus YDR162C, strain NBP2, active compounds read low 1.02 | locus YDR195W, strain ref2 0.989 | locus YDR297W, strain sur2, active compounds read low 1.01 | locus YDR318W, strain mcm21, active compounds read low 1.01 | locus YDR334W, strain swr1, active compounds read low 1.03 | locus YDR335W, strain msn5, active compounds read low 1.01 | locus YDR388W, active compounds read low 1.01 | locus YDR392W, strain spt3, active compounds read low 0.991 | locus YDR502C, strain sam2, active compounds read low 1 | locus YEL003W, strain gim4, active compounds read low 1.02 | locus YEL037C, strain rad23, active compounds read low 1.01 | locus YEL061C, strain CIN8 (second series), active compounds read low 0.987 | locus YEL061C, strain CIN8, active compounds read low 1.01 | locus YER015W, strain faa2, active compounds read low 1 | locus YER016W, strain bim1, active compounds read low 1 | locus YER110C, active compounds read low 1.02 | locus YER111C, strain swi4, active compounds read low 1.01 | locus YER155C, strain BEM2 (second series), active compounds read low 1.03 | locus YER155C, strain BEM2, active compounds read low 1.02 | locus YER167W, strain BCK2, active compounds read low 1.02 | locus YFR010W, strain ubp6, active compounds read low 1.01 | locus YGL078C, strain dbp3, active compounds read low 1 | locus YGL086W, strain mad1, active compounds read low 1.01 | locus YGL167C, strain pmr1, active compounds read low 1 | locus YGL173C, strain kem1, active compounds read low 0.996 | locus YGL227W, strain vid30, active compounds read low 0.997 | locus YGL240W, strain doc1, active compounds read low 1.02 | locus YGL248W, strain PDE1, active compounds read low 1.01 | locus YGL253W, strain hxk2, active compounds read low 0.996 | locus YGR078C, strain PAC10, active compounds read low 1.01 | locus YGR135W, strain pre9, active compounds read low 1.02 | locus YGR229C, strain SMI1, active compounds read low 1.03 | locus YGR252W, strain gcn5, active compounds read low 0.964 | locus YHR013C, strain ard1, active compounds read low 0.98 | locus YHR027C, strain rpn1, active compounds read low 0.979 | locus YHR030C, strain SLT2, active compounds read low 1.01 | locus YHR079C, strain IRE1 (second series), active compounds read low 1.01 | locus YHR094C, strain hxt1, active compounds read low 1.01 | locus YHR129C, strain ARP1, active compounds read low 1.01 | locus YHR142W, strain chs7, active compounds read low 1.02 | locus YHR200W, strain rpn10, active compounds read low 1.01 | locus YIL066C, strain RNR3, active compounds read low 1.01 | locus YIL073C, strain SPO22, active compounds read low 1.02 | locus YIL125W, strain kgd1, active compounds read low 0.997 | locus YIR030C, strain dcg1, active compounds read low 0.998 | locus YJL092W, strain hpr5, active compounds read low 1 | locus YJL095W, strain BCK1 (second series), active compounds read low 0.981 | locus YJL095W, strain BCK1, active compounds read low 1.04 | locus YJL115W, strain asf1, active compounds read low 0.999 | locus YJL129C, strain trk1, active compounds read low 0.974 | locus YJL134W, strain LCB3, active compounds read low 1.01 | locus YJL154C, strain vps35, active compounds read low 1.01 | locus YJL164C, strain tpk1, active compounds read low 0.998 | locus YJL166W, strain qcr8, active compounds read low 1 | locus YJL168C, strain set2, active compounds read low 1.01 | locus YJL187C, strain SWE1 (second series), active compounds read low 1.02 | locus YJL187C, strain SWE1, active compounds read low 0.998
